# In PubChem BioAssay AID504329 (Southern Research Specialized Biocontainment Screening …, 2011):
# Hit rate of the full screen: of about 340,000 compounds, about 1,000 (0.29%) were called active. Only a sample is shown. Results with a measured potency or affinity are listed apart. A number with no mark means an inactive call. No stated cut-off is given here; in the data, inconclusive means inhibition above about 27% without an active follow-up result; inactive means below that.
# Assay: H1N1 influenza NS1A inhibitors, functional cell based assay (AID 504329)
# Settings: percent inhibition, at 12.5 µM, active compounds read high
row,Structure (SMILES),inhibition
1,CCOC(=O)C1=C(C)N(C[C@@H]2CC[C@@H](Cc3ccc(-c4ccccc4)cc3)O2)C(=O)NC1c1ccc(Cl)cc1 (stereo partly specified),-4.34%
2,Cc1cccc(C)c1NC(=O)COC(=O)COc1ccc2c(C)cc(=O)oc2c1,10.5%
3,COc1ccccc1-n1nnnc1SCC(=O)NCC1CCCO1 (stereo unspecified),-3.64%
4,Cc1cccc(NC(=S)N(CCCN2CCOCC2)Cc2cn(C)c3ccccc23)c1,4.41%
5,CC1(C)c2ssc(=S)c2-c2ccccc2N1C(=O)c1ccco1,2.72%
6,Cc1ccc2c(c1)-c1c(ssc1=S)C(C)(C)N2C(=O)CN1C(=O)c2ccccc2C1=O,28.5%
7,CCOc1ccc2c(c1)-c1c(ssc1=S)C(C)(C)N2C(=O)CSC1=NCCS1,20%
8,Cc1cc2c(cc1C)N(C(=O)CSC1=NCCS1)C(C)(C)c1ssc(=S)c1-2,14.7%
9,CCOC(=O)c1c(NC(=O)c2ccc(N3C(=O)[C@@H]4[C@H](C3=O)[C@H]3C=C[C@@H]4C3)cc2)sc2c1CCCC2,-7.09%
10,CC(C)C(=O)Nc1ccc(NC(=S)NC(=O)c2ccccc2F)cc1,1.28%
11,O=S(=O)(NCCc1cn2ccccc2n1)c1ccc2c(c1)CCCC2,25.4%
12,S=C(CN1CCCC1=S)NCCc1ccccc1,-5.27%
13,Cc1[nH]c2ccccc2c1CCNS(=O)(=O)c1ccc(S(N)(=O)=O)cc1,23.3%
14,CN(Cc1ccc(Cl)c(Cl)c1)C(=O)c1ccccc1SCC(=O)N1CCCC1,-4.06%
15,CN(C)Cc1c(C(=O)N/N=C/c2ccncc2)nnn1-c1nonc1N,6.41%
16,Cc1ccc(S(=O)(=O)N2[C@@H](c3cccc(C)c3)C(C(=O)O)=C[C@H]2CC2CCCC2)cc1,8.82%
17,Cc1ccc(-n2nnnc2SCC(=O)Nc2ccccc2N2CCCCC2)cc1C,-1.34%
18,Cc1cc(C)nc(NC(N)=NCCc2ccccc2)n1,-1.52%
19,CCCCSCCCNC(=O)C1CCC(CNS(=O)(=O)c2ccccc2)CC1 (stereo unspecified),-20%
20,COc1cc(NC2c3ccccc3C(=O)N2Cc2ccc3c(c2)OCO3)cc(OC)c1 (stereo unspecified),-1.58%
21,COc1ccc(NC2c3ccccc3C(=O)N2Cc2ccc3c(c2)OCO3)cc1 (stereo unspecified),5.36%

row,Structure (SMILES),inhibition
1,O=C(NCCN1CCCCC1)Nc1ccc(Br)cc1,-24.7%
2,N#Cc1cc(N2CCCCC2)c([N+](=O)[O-])cc1C#N,9.08%
3,O=[N+]([O-])c1cc(F)c(N2CCCCC2)cc1N1CCOCC1,10.6%
4,O=C(CSc1n[nH]c(=O)[nH]c1=O)Nc1ccccc1C(=O)c1ccccc1,-9.72%
5,CCc1cccc(NC(=O)CCSCCC(=O)Nc2cccc(CC)c2)c1,14.8%
6,COC(=O)CCCCC1SCC2NC(=O)NC21 (stereo unspecified),1.31%
7,O=C(O)CCCCC1SCC2NC(=O)NC21 (stereo unspecified),22.1%
8,Cc1ccc(NC(=O)CCC(=O)Nc2ccc(C)cc2)cc1,4.02%
9,Cc1cccc(C)c1NC(=O)CCCCCC1NC(=O)NC1C (stereo unspecified),24.2%
10,CCCCC(=O)Nc1ccc(F)c(Cl)c1,0.54%
11,CCc1cccc(NC(=O)CCCN2C(=O)NC(C)(C)C2=O)c1,-6.41%
12,CCC(=O)Nc1ccc(F)c(Cl)c1,-2.47%
13,COc1ccc(C(C(=O)NC2CCCC2)N(CCN(C)C)C(=O)c2snc(C(N)=O)c2N)cc1 (stereo unspecified),-6.89%
14,O=C(Cc1ncc(C(F)(F)F)cc1Cl)NC1CC1,-2.28%
15,O=C(Cc1cccc(C(F)(F)F)c1)N1CCN(CC(=O)N2CCCC2)CC1,-1.65%
16,CCCNC(=O)CN(c1cccc(F)c1)S(C)(=O)=O,-3.24%
17,COC(CNC(=O)CN1CCN(Cc2ccccc2F)C1=O)OC,-6.42%
18,COc1ccc(NC(=O)CN2CCN(CC(=O)Nc3ccc(F)cc3)CC2)c(OC)c1,-6.91%
19,O=C(COC(=O)c1ccc(O)cc1)NCC1COc2ccccc2O1 (stereo unspecified),-6.24%
20,Cc1nn(CC(=O)NC(=O)c2ccccc2)c(C)c1[N+](=O)[O-],-12.3%
21,COc1ccc(CC(=O)OC2CCCN(C)C2)cc1 (stereo unspecified),2.07%

row,Structure (SMILES),inhibition
1,CCCCCC1NC(=O)NC1CCCCCC(=O)O (stereo unspecified),0.19%
2,O=C(CCCCC(=O)Nc1ccc(F)cc1)Nc1ccc(F)cc1,-8.93%
3,Cc1c(F)cccc1NC(=O)CCC(=O)O,22.1%
4,Cc1c(F)cccc1NC(=O)CSCC(=O)Nc1ccccc1,-20.1%
5,O=C(CCCCCN1C(=O)c2ccccc2C1=O)Nc1ccc(F)cc1,15.1%
6,CC1NC(=O)NC1CCCCC(=O)O (stereo unspecified),8.09%
7,COc1ccc(NC(=S)NCCc2ccc(S(N)(=O)=O)cc2)c(OC)c1,0.63%
8,Cc1ccc(C)c(OCCn2cc(/C=C(\C#N)C(=O)NCC3CCCO3)c3ccccc32)c1 (stereo unspecified),5.75%
9,O=C(COC(=O)Cc1ccc(Cl)cc1)Nc1ccc(OC(F)F)cc1,-4.03%
10,COc1cc(CN2C(=S)NC(C)(C)CC2(C)O)cc(OC)c1 (stereo unspecified),-3.29%
11,Cc1cc(C)n(Cc2ccc(C(=O)Nc3cccc(Br)c3)o2)n1,26.6%
12,O=C(N/N=C/C1C(c2ccccc2)C1(Cl)Cl)c1cccc(Br)c1 (stereo unspecified),-5.72%
13,O=C1C(Cc2ccc(O)cc2)NC(=S)N1c1ccccc1 (stereo unspecified),2.29%
14,O=C(N/N=C/c1coc2ccccc2c1=O)c1cc(Br)c(O)c(Br)c1,-7.78%
15,O=C(C[n+]1ccc(C(=O)N/N=C/c2ccc(O)cc2)cc1)c1ccccc1,2.67%
16,C=CCN1C(=O)/C(=C\c2ccc(C)cc2)N=C1SCC(=O)NCCC,-5.98%
17,C/C(=N\NC(=O)c1ccn(C)n1)c1cccc(NC(=O)c2ccncc2)c1,10.3%
18,COC(=O)C1=C(O)CSC1=Nc1ccc(C)cc1,-6.3%
19,CCc1nn2cc(C(=O)c3ccccc3O)cnc2c1-c1ccc(F)cc1,14.5%
